Results filed as inconclusive are left out. Activity calls are given as the source filed them. Rule for the calls: active = hit-call score of the fitted dose curve at least 0.9, where 1 is the maximum; inconclusive = response in the unintended direction; inactive = score below 0.9.
Experiment: ACEA_ER_AUC_viability: ACEA Biosciences xCELLigence Real-Time Cell Analysis on Estrogen Receptor Agonism for Viability (AID 2283782);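 note: continuous compound exposure with impedance area under curve over 80 h; hit means loss of impedance signal meaning reduced cell growth or viability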
Protocol: ACEA_ER is a cell-based, single-readout assay that uses T47D, a human breast cell line, with measurements taken at 80 hours after chemical dosing in a 96-well plate, although TO2 (mc0.srcf) used a 384-well plate. Differences in plate size can be ignored given data normalization.ACEA_ER_AUC_viability is one of two assay component(s) measured or calculated from the ACEA_ER assay. It is designed to make measurements of real-time cell-growth kinetics, a form of growth reporter, as detected with electrical impedance signals by Real-Time Cell Electrode Sensor (RT-CES) technology.Data from the assay component ACEA_ER_AUC_viability was analyzed in the positive analysis fitting direction relative to DMSO as the negative control and baseline of activity. Using a type of growth reporter, loss-of-signal activity can be used to understand changes in the viability. Furthermore, this assay endpoint can be referred to as a secondary readout, because this assay has produced multiple assay endpoints where this one serves a viability function. To generalize the intended target to other relatable targets, this assay endpoint is annotated to the cell cycle intended target family, where the subfamily is cytotoxicity.
The xCELLigence system Multi-E-Plate stations were used to measure the time-dependent response to chemicals. Each compound was tested in an eight-point, 1:4 serial dilution series starting at a maximum final concentration of 100 uM. A maximum starting concentration of 0.5% DMSO was present in the 100 uM chemical samples and was diluted along with the test article dilution series. The screen was performed in biological duplicate using two separate, 96-well, E-Plates 96 for each dilution series (n = 2). Positive controls (MG132 and E2) and a negative control (assay media) were tested in quadruplicate on each testing plate. Then, 0.5% and 0.125% DMSO were tested in duplicates in each plate to serve as solvent controls for the 2 highest concentrations of testing compounds: 100 uM and 25 uM. Reference compounds were tested with 8 concentrations with 1:5 serial dilutions. All screening was carried out by ACEA Biosciences, Inc. (San Diego, CA). T-47D cells purchased from ATCC were maintained in RPMI1640 media supplemented with 10% characterized fetal bovine serum (FBS). Before screening, T-47D cells were preconditioned in assay medium: phenol red-free RPMI1640 supplemented with 10% charcoal-stripped FBS. Cells were then detached and seeded in E-Plates 96 in assay medium. After overnight monitoring of growth once every hour, compounds were added to […] cells and remained in the medium until the end of the experiment. Cellular responses were then recorded once every 5 min for the first 5 h, and once every hour for an additional 100 h.
For `CC1=NN(c2ccc(S(=O)(=O)O)cc2)C(=O)C1N=Nc1ccccc1` (stereo not given), the outcome was “inactive”. For `Nc1ccnc(=O)[nH]1`, the outcome was “inactive”. For `O=C1CCCN1C1CCCCC1`, the outcome was “inactive”. In the case of `CC(=O)c1ccccc1O`, the outcome is reported as “inactive”. In the case of `COc1nccnc1CC(C)C`, the outcome is reported as “inactive”. With `Nc1ccc(Cl)c(N)c1` the AC50 was 73 µM (active). In the case of `CC1(C)CCC[C@]2(C)[C@H]3CC(=O)O[C@]3(C)CC[C@@H]12`, the outcome is reported as “inactive”. For `[Cl][Sc]([Cl])[Cl]`, the outcome was “inactive”. For `CC(C)(O)Cc1ccccc1`, the AC50 was 27.5 µM (active). For `C=CC(C)(O)CC/C=C(\C)CC` (stereo not given), the AC50 was 50 µM (active). With `COC(=O)CC(C)CCC=C(C)C` (stereo not given) the outcome was “inactive”. In the case of `OCCCc1ccccc1`, the outcome is reported as “inactive”. In the case of `Cc1cccc(C(C)(C)C)c1O`, the outcome is reported as “inactive”. In the case of `CCCCCCO`, the outcome is reported as “inactive”. In the case of `CC(C)CCOCc1ccccc1`, the outcome is reported as “inactive”. With `CC(C)C(=O)OCCOc1ccccc1` the outcome was “inactive”. In the case of `CCC(C)c1ccccc1` (stereo not given), the outcome is reported as “inactive”. With `CC=C(C)C=CC=C(C)C` the AC50 was 50 µM (active). In the case of `Cc1c[nH]c(=O)[nH]c1=O`, the AC50 is reported as 68.6 µM (active). In the case of `C=CC(C)(CCC=C(C)C)OC(=O)C=Cc1ccccc1` (stereo not given), the AC50 is reported as 83.6 µM (active). With `C=CC(=O)OCCCCCCCC(C)C` the outcome was “inactive”. For `Nc1nc(N)nc(-c2ccccc2)n1`, the outcome was “inactive”. In the case of `Cc1cc(C)n(CO)n1`, the outcome is reported as “inactive”. In the case of `CCC(C)(O)CCCC(C)C` (stereo not given), the outcome is reported as “inactive”. With `CCCCCCCCCCCCc1ccc(O)cc1` the AC50 was 20 µM (active). With `Fc1ccc(Br)cc1` the outcome was “inactive”. With `C=C(C)C(=O)OCC(O)COc1ccc(C(C)(C)c2ccc(OCC(O)COC(=O)C(=C)C)cc2)cc1` (stereo not given) the AC50 was 30.3 µM (active). In the case of `CCCCCCCOC(=O)c1ccc(O)cc1`, the AC50 is reported as 24.1 µM (active). For `CCC1COC(=O)O1` (stereo not given), the outcome was “inactive”. In the case of `CC1=CP(=O)(c2ccccc2)CC1` (stereo not given), the outcome is reported as “inactive”. For `CC1CCC(C(C)(C)S)C(=O)C1` (stereo not given), the outcome was “inactive”. In the case of `CC(C)OC(=O)c1ccccc1`, the outcome is reported as “inactive”. In the case of `CCc1cccc(CC)c1`, the outcome is reported as “inactive”. In the case of `C[N+](C)(C)CCCNS(=O)(=O)C(F)(F)C(F)(F)C(F)(F)C(F)(F)C(F)(F)C(F)(F)C(F)(F)C(F)(F)F`, the AC50 is reported as 111 µM (active). In the case of `COC(OC)(C(=O)c1ccccc1)c1ccccc1`, the AC50 is reported as 64 µM (active). For `CCCCCCCCCCCC(=O)OCC`, the outcome was “inactive”. For `C=Cc1cccc(C)c1`, the outcome was “inactive”. With `CC1=C(O)C(=O)C(C)O1` (stereo not given) the AC50 was 66.8 µM (active). With `CCCCCCCCCCCC(=O)N(C)CC(=O)O` the outcome was “inactive”. In the case of `CCC1(C)C(=O)N(Cl)C(=O)N1Cl` (stereo not given), the AC50 is reported as 81.4 µM (active).
